# PubChem BioAssay (EPA / NIEHS)
# Activity calls are given as the source filed them. Rule for the calls: active = hit-call score of the fitted dose curve at least 0.9, where 1 is the maximum; inactive = score below 0.9.
# Assay: BSK_3C_SRB: Viability Assessment in the BioMAP Diversity Plus: 3C Assay (AID 2283023);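 note: fitted both ways against DMSO so a hit may be signal rise or drop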
# Settings: primary human endothelial cells (HUVEC)
# Description: BSK_3C is a cell-based, multiplexed-readout assay that uses umbilical vein endothelium, a human vascular primary cell, with measurements taken at 24 hours after chemical dosing in a 96-well plate.BSK_3C_SRB is an assay component measured in the BSK_3C assay. It measures 0.1% sulforhodamine related to cell death using Sulforhodamine staining technology.Data from the assay component BSK_3C_SRB was analyzed into 1 assay endpoint. This assay endpoint, BSK_3C_SRB, was analyzed with bidirectional fitting relative to DMSO as the negative control and baseline of activity. Using a type of viability reporter, gain or loss-of-signal activity can be used to understand changes in the signaling. Furthermore, this assay endpoint can be referred to as a primary readout, because this assay has produced multiple assay endpoints where this one serves a signaling function. To generalize the intended target to other relatable targets, this assay endpoint is annotated to the cell morphology intended target family, where the subfamily is cell conformation.
# The levels of cell surface (or secreted, indicated by the prefix "s") biomarker endpoints were measured by ELISA. Overt cytotoxicity to cells in confluent adherent cultures (all systems other than the BT system) was assessed by measuring total protein levels using sulforhodamine B (SRB) staining in parallel cultures at the time of biomarker measurements, indicated as SRB endpoints. For proliferation assays for adherent cell types, individual cell types are cultured at sub-confluence and relative cell numbers quantified by SRB staining at time points optimized for each system (48 h: 3C and CASM3C systems; 72 h: BT and HDF3CGF systems; 96 h: SAg system). SRB was performed by staining cells with 0.1% SRB after fixation with 10% TCA and reading wells at 560 nm.Viability and proliferation of PBMC (T cells) was quantified by Alamar Blue reduction for the SAg and BT systems. For PBMC viability (referred to as PBMC Cytotoxicity within the assay endpoint names), cells were plated (75,000/well in a 96-well plate) and then chemical samples added for 1 h before addition of activators, SEB and TSST-1 (20 ng/mL final concentration each). Cells were incubated for 90 h. Then, Alamar Blue (20 uL/well) (Invitrogen, Cat DAL1100) was added for 6 h, and the plates were read with a fluorescence microplate reader at 546/580 nm (excitation/emission). For PBMC proliferation, cells were plated and activated as above but incubated for only 16 h prior to addition of Alamar Blue. Plates were read after 6 h.
Compound,outcome,AC50
O=C(O)c1[nH]n(-c2ccc(S(=O)(=O)O)cc2)c(=O)c1N=Nc1ccc(S(=O)(=O)O)cc1,inactive,
C/C=C/C=C/C(=O)O,inactive,
CC(C)COC(=O)CCCCC(=O)OCC(C)C,inactive,
Cc1c(C)c2c(c(C)c1O)CCC(C)(COc1ccc(CC3SC(=O)NC3=O)cc1)O2 (stereo not given),,17.3 µM (active)
COC(=O)CCCC(=O)OC,inactive,
CCCCCCCCCC[N+](C)(C)[O-],inactive,
CC(COCC(C)OC(=O)c1ccccc1)OC(=O)c1ccccc1 (stereo not given),inactive,
O=C(O)c1cccnc1,inactive,
COc1ccc(C(=O)Nc2nc3ccccc3c(NCc3ccccc3)c2C#N)cc1,,8.6 µM (active)
CCCCCCCCCCCCCCOS(=O)(=O)O,inactive,
CC(=O)OCC(COC(C)=O)OC(C)=O,inactive,
CCc1nc(N)nc(N)c1-c1ccc(Cl)cc1,inactive,
Oc1ccccc1O,,4.44 µM (active)
CC(C)(C)c1ccccc1,inactive,
O=C1O[C@H]([C@H](O)CO)C(O)=C1O,inactive,
CCCCCCC(CCCCCCCCCCC(=O)OCC(COC(C)=O)OC(C)=O)OC(C)=O (stereo not given),inactive,
O=C1c2c(O)cccc2Cc2cccc(O)c21,,20 µM (active)
Cc1cc(Cc2ccc(N)c(C)c2)ccc1N,inactive,
O=C(NS(=O)(=O)/C=C/c1cccs1)c1ccc(F)cc1Br,inactive,
CCC(C)N(C)C(=O)c1cc2ccccc2c(-c2ccccc2Cl)n1 (stereo not given),inactive,

Compound,outcome,AC50
c1ccc2occc2c1,inactive,
CCCCC(CC)COC(=O)CCCCCCCC(=O)OCC(CC)CCCC (stereo not given),inactive,
OCC(CO)n1cnc(-c2ccc(F)cc2)c1-c1ccnc(Oc2ccccc2)n1,inactive,
O=C(Oc1ccccc1)c1cccc(C(=O)Oc2ccccc2)c1,inactive,
CO[C@@H]1COCC[C@@H]1N[C@@H]1CC[C@@](C(=O)N2CCc3ncc(C(F)(F)F)cc3C2)(C(C)C)C1,inactive,
CN(C)C(=O)NC1(c2ccccc2)CCN(CC[C@@]2(c3ccc(F)c(F)c3)CN(C(=O)c3ccccc3)CCO2)CC1,inactive,
CCCCCCCCCCCCCCCCO,inactive,
O=C1NC(=O)C(c2ccccc2)(c2ccccc2)N1,inactive,
O=NO,inactive,
CC1(C)C(=O)NC(=O)N1CO,inactive,
Cc1ccc(-c2cc(C(F)(F)F)nn2-c2ccc(S(N)(=O)=O)cc2)cc1,,23.1 µM (active)
CC(N)=O,inactive,
Cc1cc(SC2=C(O)C[C@@](CCc3ccc(N)cc3)(C(C)C)OC2=O)c(C(C)(C)C)cc1CO,inactive,
CSc1ccc(Oc2ccc(S(N)(=O)=O)cc2CN(C)C)cc1C,inactive,
Cc1cn([C@H]2C=C[C@@H](CO)O2)c(=O)[nH]c1=O,inactive,
NC=O,inactive,
CCOCCOCCO,inactive,
CCCCCCC(C=O)=Cc1ccccc1,,31 µM (active)
CCCCOC(=O)CCCCC(=O)OCCCC,inactive,
CC(C)c1cccc(C(C)C)c1,inactive,
